ChEMBL document CHEMBL1157539, “Thousands of chemical starting points for antimalarial lead identification” (Nature, 2010)

Experiments:
Type in all cases: functional
Plasmodium falciparum [1] = test: GSK_TCMDC: Inhibition of Plasmodium falciparum 3D7 in whole red blood cells, using parasite LDH activity as an index of growth. Test compounds present at 2uM
Plasmodium falciparum [2] = test: GSK_TCMDC: Inhibition of Plasmodium falciparum Dd2 in whole red blood cells, using parasite LDH activity as an index of growth. Test compounds present at 2uM
HepG2 = test: GSK_TCMDC: Percent inhibition of human HepG2 cell line. Test compounds present at 10uM.

SMILES	Inhibition (Plasmodium falciparum [1]) [%]	Inhibition (Plasmodium falciparum [2]) [%]	Inhibition (HepG2) [%]
COc1cc(C(=O)N2CCOC(CCN3CCc4c(c5ccccc5n4C)C3)(c3ccc(Cl)c(Cl)c3)C2)cc(OC)c1OC (centres undefined)	87	68	16
COc1cc(C2CCN(CCCCNC(=O)c3ccc(NC(=O)c4cc(C(F)(F)F)cc(C(F)(F)F)c4)cc3)CC2)ccc1OC(C)C	100	100	21
CC(=O)Nc1ccc(C(=O)Nc2ccc(-c3cccc(-c4nc5cc(C(F)(F)F)ccc5[nH]4)c3)cc2)cn1	100	98	29
Cc1noc(C)c1-c1ccc2c(Nc3ccccc3C(C)(C)C)c(C(=O)NCc3ccc4c(c3)OCO4)cnc2c1.Cl	96	88	37
CC(=O)Nc1ccc(C#Cc2ccc(-c3c(C)[nH]c(C)c(Cl)c3=O)cc2)cc1	90	78	0
Cc1ccc(-c2cc(C(=O)Nc3ccc(S(=O)(=O)N4CC(C)OC(C)C4)cc3)[nH]n2)c(O)c1 (centres undefined)	91	98	16
O=C(/C=C/c1ccc(Cl)c(Cl)c1)NCCCCCN1CCCN(C(=O)Nc2ccc(F)c(Cl)c2)CC1	95	0	31
O=C(/C=C/c1ccc(Cl)c(Cl)c1)NCCCCCN1CCC(NC(=O)c2cccc(Cl)c2)CC1	98	23	12
O=C(NCCCCN1CCC(c2ccc3c(c2OCCN2CCCC2=O)CCCC3)CC1)c1ccc(-c2ccc(C(F)(F)F)cc2)cc1	88	1	56
Cc1cccc2nc(-c3cccc(-c4cccc(CNCc5ccc(S(C)(=O)=O)cc5)c4)c3)[nH]c12.O=C(O)C(F)(F)F	100	66	13
Clc1ccccc1OCc1ccccn1	85	2	2
COc1cc(CN2CCC(CO)(Cc3cccc(C(F)(F)F)c3)CC2)c(Cl)cc1O	99	64	12
CCc1cccc(NC(=O)/C=C/c2ccc3c(c2)CN(C)CC3)c1	94	91	8
COc1ccc2nccc([C@@H](O)CN3CCC(NCc4cc5cccnc5[nH]4)CC3)c2n1.O=C(O)C(=O)O	90	0	7
CC(=O)Nc1ccc2[nH]cc(C3CCN(CCC4CCN(C(=O)/C=C/c5ccc(Cl)c(Cl)c5)CC4)CC3)c2c1	95	7	13
O=C(/C=C/c1ccc(C(F)(F)F)cc1)NCCCCCN1CCCN(C(=O)Nc2ccc(F)c(Cl)c2)CC1	100	33	33
O=C(NCc1ccc(Cl)c(Cl)c1)[C@H]1CNCCN1C(=O)c1ccccc1.O=C(O)C(F)(F)F	97	4	0
Cc1noc(C)c1-c1ccc2c(Nc3ccccc3C(C)(C)C)c(C(=O)NCc3cccc4ccccc34)cnc2c1.Cl	96	64	4
CC(=O)Nc1cccc(C(=O)Nc2ccc(-c3cccc(-c4nc5cc(F)ccc5[nH]4)c3)cc2)c1	96	8	90
COc1ccccc1NS(=O)(=O)c1cc(C(=O)Nc2ccc(N3CCOCC3)c(S(=O)(=O)Nc3ccccc3Cl)c2)ccc1Cl	97	25	0

SMILES	Inhibition (Plasmodium falciparum [1]) [%]	Inhibition (Plasmodium falciparum [2]) [%]	Inhibition (HepG2) [%]
CC(C)CCn1c(Sc2ccc(C#N)c([N+](=O)[O-])c2)nnc1-c1ccc(N(C)C)cc1	97	96	11
O=C(/C=C/c1ccc(Cl)c(Cl)c1)NCCCCCN1CCC(NC(=O)Nc2ccc(Br)cc2)CC1	100	7	36
Cc1cnc(C(=O)Nc2ccc(-c3cccc(-c4nc5ccccc5[nH]4)c3)cc2)cn1	93	8	77
CCc1nc2ccc(C(=O)OC)nc2n1Cc1ccc2oc(-c3ccccc3N)c(Br)c2c1	93	75	8
Fc1ccc2[nH]c(-c3cccc(-c4cccc(CNCCN5CCNCC5)c4)c3)nc2c1.O=C(O)C(F)(F)F	94	4	18
Cc1cc(NCCC(=O)Nc2ccccc2)nc(NCCc2cccs2)n1.O=C(O)C(F)(F)F	99	20	26
CCOC(=O)CN(c1ccc(Br)cc1OCCOc1cc(Br)ccc1N(CC(=O)OCC)C(C)C(=O)OCC)C(C)C(=O)OCC (centres undefined)	94	6	0
CC1(C)N=C(N)N=C(N)N1OCCCOc1cc(Cl)c(Cl)cc1Cl.Cl	95	95	60
CC1=C(C(=O)OCCOCc2ccccc2)C(c2ccccc2C(F)(F)F)C(C(=O)OCCOCc2ccccc2)=C(C)N1	89	87	0
CCC(C)NC(=O)Nc1ccc(-c2cccc(-c3nc4ccccc4[nH]3)c2)cc1 (centres undefined)	94	37	41
Nc1cc(-c2cccc(Cl)c2)nn1-c1ccnc2cc(Cl)ccc12	99	33	0
Cc1cc(NCCC(=O)NCCOc2ccccc2)nc(NCCc2ccc(F)cc2)n1.O=C(O)C(F)(F)F	97	4	14
COc1ccc2cc(-c3nc(-c4c(Cl)cccc4Cl)[nH]c3-c3ccnc(NCCCN4CCN(C)CC4)c3)ccc2c1.O=C(O)C(F)(F)F	98	80	10
Nc1nc(N)c2c(ccc3c2ccn3CCCCO)n1	93	49	61
COc1ccc(CNC(=O)NC2CCN(c3ccnc(Nc4cc(OC)c(OC)c(OC)c4)n3)C2)cc1 (centres undefined)	91	90	0
COc1cc(NC(=O)/C=C/c2cc(F)cc(F)c2F)cc(OCCN2CCC3(CC2)OCCO3)c1.O=C(O)C(=O)O	98	26	17
CN(C)Cc1ccc(-c2ccc(NC(=O)c3ccc4c(=O)n(Cc5ccoc5)cnc4c3)cc2)cc1	80	16	32
Cc1ccc(OCC2CCN(c3ncc(C(=O)NCCCN4CCCC4=O)cc3Cl)CC2)cc1	94	71	7
CCOc1cc(C(=O)NCCCN2CCCCC2C)ccc1-c1nc2cc(Cl)ccc2[nH]1 (centres undefined)	89	0	2
CCCCOc1ccc(C(=O)C(CCC(CNC(C)(C)C)C(=O)c2ccc(OCCCC)cc2)CNC(C)(C)C)cc1.Cl (centres undefined)	94	92	100

SMILES	Inhibition (Plasmodium falciparum [1]) [%]	Inhibition (Plasmodium falciparum [2]) [%]	Inhibition (HepG2) [%]
N#Cc1ccc(N2CCN(C(=O)c3cccc(-c4noc(C(F)(F)F)n4)c3)CC2)nc1	84	58	18
O=C(O)C(F)(F)F.Oc1ccc(CCNc2nc(NCc3ccccc3-c3ccccc3)nc(N3CCCNCC3)n2)cc1	95	20	26
CC(C)C1=CC(=NOS(=O)(=O)c2ccccc2)C=C(C(C)C)C1=O	92	74	23
COc1cc(NC(=O)/C=C/c2cc(F)cc(F)c2F)cc(OCCN2CCC(O)(c3ccccc3)CC2)c1.O=C(O)C(=O)O	100	82	54
O=C(NCc1ccccc1)Nc1ccc(-c2ccc(-c3nc4cc(C(F)(F)F)ccc4[nH]3)cc2)cc1	99	23	40
CC(=O)Nc1ncc(C(=O)Nc2cccc(-c3ccc(-c4nc5cc(C(F)(F)F)ccc5[nH]4)cc3)c2)s1	100	94	83
COc1cccc(CN2CCC(C(=O)Nc3ccc(-c4nc5ccccc5[nH]4)cc3)CC2)c1	100	84	9
O=c1nc(NCCCCCN2CCC(c3c[nH]c4ccccc34)CC2)[nH]cc1Cc1ccc(Cl)c(Cl)c1	94	8	21
N#Cc1ccc(N(CCOc2ccc3c(c2)CCC(=O)N3)Cc2ccccc2C(F)(F)F)cc1C(F)(F)F	98	64	19
CC(C)(CNCc1ccc(Cl)c(Cl)c1)c1nc(-c2ccc(Cl)c(O)c2)c(-c2ccncc2)[nH]1.Cl	100	97	43
COc1ccc2nccc([C@@H](O)CN3CCC(NCc4ccc5c(c4)NC(=O)CS5)CC3)c2c1.O=C(O)C(=O)O	100	36	0
O=C(O)C(F)(F)F.c1cc(CNCc2ccc3c(c2)OCO3)cc(-c2cccc(CNc3ccc4ncccc4c3)c2)c1	98	27	18
CN1CCN(c2cccc(Nc3nccc(NCC(O)c4ccccc4)n3)c2)CC1 (centres undefined)	100	4	30
N#Cc1cncc(-c2nc3c(N4CCCC(N)C4)cccc3n2CCNCc2ccccc2)c1.O=C(O)C(F)(F)F (centres undefined)	100	1	8
COc1ccc(-c2ccc(NC(=O)c3cccc(F)c3)cc2)cc1CNC(C)C.O=C(O)C(F)(F)F	97	14	17
CC1CCN(C(=O)[C@H](Cc2c[nH]c3ccccc23)NS(=O)(=O)c2ccc(Cl)cc2)CC1	100	99	0
Cc1noc(C)c1-c1ccc2c(Nc3ccccc3N3CCOCC3)c(C(=O)NCc3ccccc3)cnc2c1.Cl	91	6	23
CC(=O)c1cccc(S(=O)(=O)NCCCNc2nc3cc(C)cc(C)c3cc2C#N)c1	95	75	11
